Data taken from the supplement of paper PMC5919970.
Where a name gives a salt, the structure may show the parent alone. In all, about 2,000 compounds were measured (“fractional viability relative to vehicle”: median about 0.92, lowest 2% from about 0.11 on). This is one part of a sample in which the lowest values are shown more often than they occur.

Tested on: TYKNU
Assay: fractional viability relative to vehicle; TYKNU is a high-grade serous ovarian cancer line; higher = less growth inhibition
Settings: 72 h, genotype: OPA1 knockout (sgOPA1 #2)
How it was run: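 Drug treatment lasted 72 h, with cells grown at 37 °C in 5% CO2 in RPMI 1640 supplemented with 10% FBS. Beforehand, TYKNU control cells or their lentiCRISPRv2 knockout derivatives had been seeded at 500 cells per well into drug-stamped 384-well plates carrying a ~2100-compound library at 2 or 10 μM, in duplicate. Viability came from Cell Titer Glo luminescence, with averaged duplicate treatment wells normalised to duplicate control wells in the same plate position.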

**Q.** Which results are given for `[O-][n+]1ccccc1[S-].[O-][n+]1ccccc1[S-].[Zn+2]` [Zinc Pyrithione]?
**A.** fractional viability (2uM): 0.0671; fractional viability (10uM): 0.0336

**Q.** `O=[N+]([O-])/C=C/c1ccc2c(c1)OCO2` was tested. Which fractional viability (2uM) did it give?
**A.** 0.477

**Q.** What about the fractional viability (10uM) of the same molecule?
**A.** 0.113

**Q.** `c1cc2c(cc1[C@H]1OC[C@H]3[C@@H]1CO[C@@H]3c1ccc3c(c1)OCO3)OCO2` [Sesamin] was tested. Which fractional viability (2uM) did it give?
**A.** 1.06

**Q.** And the fractional viability (10uM)?
**A.** 0.894

**Q.** Which results are given for `C[C@]12N[C@H](Cc3ccccc31)c1ccccc12` [MK-801 (Dizocilpine)]?
**A.** fractional viability (2uM): 1.04; fractional viability (10uM): 0.956

**Q.** How did the fractional viability (2uM) turn out when `CN1CCC(c2c[nH]c3ccc(O)cc23)CC1` was run?
**A.** 0.838

**Q.** And the fractional viability (10uM)?
**A.** 0.922

**Q.** Which fractional viability (2uM) does the source give for `CCN1CCN(C(=O)Cc2ccc(Nc3ncc(F)c(Nc4ccc(C(=O)Nc5ccccc5Cl)cc4)n3)cc2)CC1` [Aurora A Inhibitor I] here?
**A.** 1.03

**Q.** And the fractional viability (10uM)?
**A.** 0.0801

**Q.** What does the source list for `CC1=C(O)C(=O)C=C2C1=CC=C1[C@@]2(C)CC[C@@]2(C)[C@@H]3C[C@](C)(C(=O)O)CC[C@]3(C)CC[C@]12C` [Celastrol]?
**A.** fractional viability (2uM): 0.123; fractional viability (10uM): 0.0841

**Q.** How did the fractional viability (2uM) turn out when `CN1[C@@H]2CC(O)C[C@H]1[C@@H]1O[C@@H]12` (stereo not given in full) [Scopine] was run?
**A.** 0.96

**Q.** What about the fractional viability (10uM) of the same molecule?
**A.** 0.768

**Q.** For `CN1CCN(c2nc3ccccc3nc2Cl)CC1`, which fractional viability (2uM) is on record?
**A.** 1.15

**Q.** And the fractional viability (10uM)?
**A.** 0.988

**Q.** With `CC(C)=CCC[C@]1(C)C=Cc2c(O)c3c(c(CC=C(C)C)c2O1)O[C@]12C(=C[C@@H]4C[C@H]1C(C)(C)O[C@@]2(C/C=C(/C)C(=O)O)C4=O)C3=O` [Gambogic Acid] as the molecule, how does the fractional viability (2uM) read?
**A.** 0.0971

**Q.** What about the fractional viability (10uM) of the same molecule?
**A.** 0.0282

**Q.** With `CCOc1ccccc1-n1c(C(C)N2CCN(C(=O)COc3ccc(Cl)cc3)CC2)nc2ccccc2c1=O` (stereo not given) [Erastin] as the molecule, how does the fractional viability (2uM) read?
**A.** 0.45

**Q.** What about the fractional viability (10uM) of the same molecule?
**A.** 0.0976

**Q.** With `CCNC(=O)C[C@@H]1N=C(c2ccc(Cl)cc2)c2cc(OC)ccc2-n2c(C)nnc21` as the molecule, how does the fractional viability (2uM) read?
**A.** 0.715

**Q.** And the fractional viability (10uM)?
**A.** 0.794

**Q.** Which results are given for `C=CC[C@]1(O)CC[C@H]2[C@@H]3CCC4=CC(=O)CCC4=C3C=C[C@@]21C` [Altrenogest]?
**A.** fractional viability (2uM): 0.97; fractional viability (10uM): 0.84

**Q.** What does the source list for `CN[C@@H]1C[C@H]2O[C@@](C)([C@@H]1OC)n1c3ccccc3c3c4c(c5c6ccccc6n2c5c31)C(=O)NC4` [Staurosporine]?
**A.** fractional viability (2uM): 0.264; fractional viability (10uM): 0.0922

**Q.** Which fractional viability (2uM) does the source give for `C1=C2CCCN[C@H]2[C@@H]2C[C@H]1[C@H]1CCCCN1C2` [Aloperine] here?
**A.** 1.02

**Q.** And the fractional viability (10uM)?
**A.** 0.89

**Q.** Which results are given for `Nc1nc(N)nc(NC2CC2)n1` [Cyromazine]?
**A.** fractional viability (2uM): 1.01; fractional viability (10uM): 0.994

**Q.** For `COC[C@H]1OC(=O)c2coc3c2[C@@]1(C)C1=C(C3=O)[C@@H]2CCC(=O)[C@@]2(C)C[C@H]1OC(C)=O` [Wortmannin], which fractional viability (2uM) is on record?
**A.** 0.744

**Q.** What about the fractional viability (10uM) of the same molecule?
**A.** 0.149

**Q.** With `C[C@H]1CCC/C=C/[C@@H]2C[C@H](O)C[C@H]2[C@H](O)/C=C/C(=O)O1` [Brefeldin A] as the molecule, how does the fractional viability (2uM) read?
**A.** 0.269

**Q.** What about the fractional viability (10uM) of the same molecule?
**A.** 0.277

**Q.** With `CC[C@@H]1/C=C/C=C/C[C@H](C)[C@H](O)[C@](C)(O)C(=O)[C@H](C)[C@@H](O)[C@H](C)C(=O)[C@H](C)[C@@H](O)[C@H](C)/C=C/C(=O)O[C@H]2[C@@H](C)[C@@H](CC1)O[C@@]1(CC[C@@H](C)[C@@H](C[C@H](C)O)O1)[C@@H]2C` [Oligomycin A] as the molecule, how does the fractional viability (2uM) read?
**A.** 1.01

**Q.** What about the fractional viability (10uM) of the same molecule?
**A.** 0.871

**Q.** Which results are given for `C[C@H]1CNCCc2ccc(Cl)cc21` [Lorcaserin HCl]?
**A.** fractional viability (2uM): 1.04; fractional viability (10uM): 1.02

**Q.** Which fractional viability (2uM) does the source give for `Cc1cccc(C)c1NC1=NCCCS1` [Xylazine HCl] here?
**A.** 0.823

**Q.** What about the fractional viability (10uM) of the same molecule?
**A.** 0.79

**Q.** How did the fractional viability (2uM) turn out when `CN1[C@@H]2C[C@@H](OC(=O)[C@H](CO)c3ccccc3)C[C@H]1[C@@H]1O[C@@H]12` [Scopolamine HBr] was run?
**A.** 1.29

**Q.** What about the fractional viability (10uM) of the same molecule?
**A.** 0.892

**Q.** Which fractional viability (2uM) does the source give for `CC(C)NCC(O)c1ccccc1Cl` (stereo not given) [Clorprenaline HCl] here?
**A.** 0.911

**Q.** What about the fractional viability (10uM) of the same molecule?
**A.** 0.968

**Q.** What does the source list for `C[C@@H]1CC[C@@]2(OC1)O[C@H]1C[C@H]3[C@@H]4CC=C5C[C@@H](O[C@@H]6O[C@H](CO)[C@@H](O[C@@H]7O[C@@H](C)[C@H](O)[C@@H](O)[C@H]7O)[C@H](O)[C@H]6O[C@@H]6O[C@@H](C)[C@H](O)[C@@H](O)[C@H]6O)CC[C@]5(C)[C@H]4CC[C@]3(C)[C@H]1[C@@H]2C` [Dioscin]?
**A.** fractional viability (2uM): 0.289; fractional viability (10uM): 0.0918

**Q.** How did the fractional viability (2uM) turn out when `Cc1cc(SCc2sc(-c3ccc(C(F)(F)F)c(F)c3)nc2C)ccc1OCC(=O)O` was run?
**A.** 0.824

**Q.** And the fractional viability (10uM)?
**A.** 0.75

**Q.** `CC(=O)O[C@H]1C[C@@H]2CC[C@@H]3[C@H](CC[C@@]4(C)[C@H]3C[C@H]([N+]3(C)CCCCC3)[C@@H]4OC(C)=O)[C@@]2(C)C[C@@H]1[N+]1(C)CCCCC1` [Pancuronium dibromide] was tested. Which fractional viability (2uM) did it give?
**A.** 1

**Q.** And the fractional viability (10uM)?
**A.** 0.976

**Q.** Which fractional viability (2uM) does the source give for `O=C(Oc1ccc([N+](=O)[O-])cc1)N1CCC(C(O)(c2ccc3c(c2)OCO3)c2ccc3c(c2)OCO3)CC1` here?
**A.** 0.994

**Q.** What about the fractional viability (10uM) of the same molecule?
**A.** 0.739

**Q.** How did the fractional viability (2uM) turn out when `Cn1c(CCCC(=O)O)nc2cc(N(CCCl)CCCl)ccc21` [Bendamustine HCl] was run?
**A.** 1.1

**Q.** What about the fractional viability (10uM) of the same molecule?
**A.** 1.11

**Q.** With `O=C(O[C@H]1C[N+]2(CCCOc3ccccc3)CCC1CC2)C(O)(c1cccs1)c1cccs1` [Aclidinium Bromide] as the molecule, how does the fractional viability (2uM) read?
**A.** 0.952

**Q.** What about the fractional viability (10uM) of the same molecule?
**A.** 0.927

**Q.** Which results are given for `CCCN1C[C@H](CSC)C[C@@H]2c3cccc4[nH]cc(c34)C[C@H]21` [Pergolide mesylate]?
**A.** fractional viability (2uM): 0.978; fractional viability (10uM): 0.96

**Q.** How did the fractional viability (2uM) turn out when `COc1cc(OC)c(OC)cc1C=O` [Asaraldehyde] was run?
**A.** 1.16

**Q.** What about the fractional viability (10uM) of the same molecule?
**A.** 1.15

**Q.** `CC1(C)CC(O)CC(C)(C)N1[O]` [Tempol] was tested. Which fractional viability (2uM) did it give?
**A.** 0.982

**Q.** What about the fractional viability (10uM) of the same molecule?
**A.** 1.06

**Q.** How did the fractional viability (2uM) turn out when `CCCN1CCO[C@@H]2c3cc(O)ccc3OC[C@H]21` was run?
**A.** 0.95

**Q.** What about the fractional viability (10uM) of the same molecule?
**A.** 1.01

**Q.** How did the fractional viability (2uM) turn out when `C=CCN1CC[C@]23c4c5ccc(O)c4O[C@H]2C(=O)CC[C@@]3(O)[C@H]1C5` [Naloxone HCl] was run?
**A.** 0.816

**Q.** What about the fractional viability (10uM) of the same molecule?
**A.** 0.957

**Q.** `CN1c2ccccc2C(NCCCCCCC(=O)O)c2ccc(Cl)cc2S1(=O)=O` (stereo not given) [Tianeptine sodium] was tested. Which fractional viability (2uM) did it give?
**A.** 1.15

**Q.** What about the fractional viability (10uM) of the same molecule?
**A.** 1.02

**Q.** What does the source list for `COc1ccc(C(CN(C)C)C2(O)CCCCC2)cc1` (stereo not given) [Venlafaxine]?
**A.** fractional viability (2uM): 1.21; fractional viability (10uM): 1

**Q.** For `CC(=O)Nc1ccc(OC[C@](C)(O)C(=O)Nc2ccc([N+](=O)[O-])c(C(F)(F)F)c2)cc1` [Andarine], which fractional viability (2uM) is on record?
**A.** 1.18

**Q.** And the fractional viability (10uM)?
**A.** 1.18

**Q.** With `C[N+]1(C)[C@@H]2C[C@@H](OC(=O)[C@H](CO)c3ccccc3)C[C@H]1[C@@H]1O[C@@H]12` [Methscopolamine] as the molecule, how does the fractional viability (2uM) read?
**A.** 0.982

**Q.** What about the fractional viability (10uM) of the same molecule?
**A.** 0.966

**Q.** With `O=C1CC[C@@]2(O)[C@H]3Cc4ccc(O)c5c4[C@@]2(CCN3CC2CC2)[C@H]1O5` [Naltrexone HCl] as the molecule, how does the fractional viability (2uM) read?
**A.** 1.07

**Q.** What about the fractional viability (10uM) of the same molecule?
**A.** 1.12

**Q.** What does the source list for `Cc1sc2c(c1C)C(c1ccc(Cl)cc1)=N[C@@H](CC(=O)Nc1ccc(O)cc1)c1nnc(C)n1-2`?
**A.** fractional viability (2uM): 0.634; fractional viability (10uM): 0.619
